Assay results from PubChem BioAssay (NCATS).
Results filed as inconclusive are left out. A call without a number means that no potency is given here. The source made the active and inactive calls. Calls follow the shape of the dose curve; as a rule, active = well fitted cell-killing curve with a large enough effect; inconclusive = small, poorly fitted or top-dose-only effect, or effect the other way; inactive = flat fitted curve, though single readings scatter.

Test system: SKOV3
Assay: Primary qHTS to identify gynecologic anti-cancer compounds using libraries of approved drugs and bioactive compounds (AID 1345084); also: nearly all actives have a fitted effect of over 55% in size
Settings: Gynecologic cancer cell panel viability, ATPlite luminescence, 48 h; series mostly up to 57.5 µM
How it was run: (§1)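 Cells, 1,000 per well, were allowed to settle for 16 h at 37 C before compound addition. Five concentrations were tested for 48 h, and viability was read by ATPlite luminescence after 15 min at room temperature.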

SMILES | Potency
CO[C@@H]1[C@@H](O[C@@H]2O[C@H](C)[C@@H](O[C@H]3C[C@@](C)(O)[C@@H](O)[C@H](C)O3)[C@H](N(C)C)[C@H]2O)[C@@H](CC=O)C[C@@H](C)[C@@H](O[C@@H]2CC[C@H](N(C)C)[C@@H](C)O2)/C=C/C=C/C[C@@H](C)OC(=O)C[C@H]1OC(C)=O | inactive
O=C(CCCCC(=O)Nc1c(I)cc(I)c(C(=O)O)c1I)Nc1c(I)cc(I)c(C(=O)O)c1I | inactive
OC[C@]1(O)OC[C@@H](O)[C@H](O)[C@@H]1O | inactive
CN1CCC(=C2c3ccccc3CCc3cccnc32)CC1 | inactive
Cc1ccccc1N1CCN(CCc2nnc3n2CCCC3)CC1 | inactive
O=C(NO)c1ccccc1 | inactive
Cc1ncc(CO)c(CO)c1O | inactive
O=C1CC2(CCCC2)CC(=O)N1CCNCC1COc2ccccc2O1 (stereo not given) | inactive
CC(=O)OCC[N+](C)(C)C | inactive
Oc1ccccc1 | inactive
c1ccc(C(O[C@H]2CCCN(CCc3ccc4c(c3)OCO4)C2)c2ccccc2)cc1 | inactive
CCCCC(=O)OCC(=O)[C@H]1[C@H](C)C[C@H]2[C@@H]3C[C@H](F)C4=CC(=O)C=C[C@]4(C)[C@@]3(F)[C@@H](O)C[C@@]21C | inactive
CN1C(CSCC(F)(F)F)Nc2cc(Cl)c(S(N)(=O)=O)cc2S1(=O)=O (stereo not given) | inactive
COc1cc(C=O)ccc1O | inactive
O=C(O)/C=C(\CC(=O)O)C(=O)O | inactive
O=C(CCCCCCCCC#CI)Oc1ccccc1 | inactive
NC(=O)COCCN1CCN(C(c2ccccc2)c2ccc(Cl)cc2)CC1 (stereo not given) | inactive
COC(=O)C1=C(C)NC(COC(N)=O)=C(C(=O)OC(C)C)C1c1cccc(Cl)c1Cl (stereo not given) | inactive
CC(=O)OCC(=O)[C@@]1(O)[C@H](OC(C)=O)C[C@H]2[C@@H]3CCC4=CC(=O)C=C[C@]4(C)[C@@]3(F)[C@@H](O)C[C@@]21C | inactive
O=C(c1ccccc1)c1ccccc1 | inactive
C[C@H]1C[C@@H]2[C@H]([C@@H](O)C[C@@]3(C)[C@H]2CC[C@]3(O)C(=O)CO)[C@@]2(C)C=CC(=O)C=C12 | inactive

Test system: Tov-21-G
Assay: as above
Settings: Gynecologic cancer cell panel viability, ATPlite luminescence, 48 h; series mostly up to 57.5 µM
How it was run: as §1

SMILES | Potency
Cc1c(N)cccc1C(F)(F)F | inactive
O=C(O)CCC(=O)OC[C@@H](NC(=O)C(Cl)Cl)[C@H](O)c1ccc([N+](=O)[O-])cc1 | inactive
O=C(COCCOCCOCC(=O)Nc1c(I)cc(I)c(C(=O)O)c1I)Nc1c(I)cc(I)c(C(=O)O)c1I | inactive
CC(=O)[C@@]1(O)CC[C@H]2[C@@H]3C[C@H](C)C4=CC(=O)CC[C@]4(C)[C@H]3CC[C@@]21C | inactive
CCN(CC)CC(=O)OCC(=O)[C@@]1(O)CC[C@H]2[C@@H]3CCC4=CC(=O)CC[C@]4(C)[C@H]3[C@@H](O)C[C@@]21C | inactive
C[C@@]12CCC[C@H]1[C@@H]1CC[C@H]3C[C@@H](O)CC[C@]3(C)[C@H]1CC2 | inactive
CCCCC(CC)COC(=O)c1ccccc1C(=O)O (stereo not given) | inactive
CC(C)(C)CC(=O)OCC(=O)[C@@]1(O)CC[C@H]2[C@@H]3CCC4=CC(=O)C=C[C@]4(C)[C@H]3[C@@H](O)C[C@@]21C | inactive
CN=C(N)NC(=O)Nc1c(C)cccc1C | inactive
CO[C@@H]1[C@@H](O[C@@H]2O[C@H](C)[C@@H](O[C@H]3C[C@@](C)(O)[C@@H](O)[C@H](C)O3)[C@H](N(C)C)[C@H]2O)[C@@H](CC=O)C[C@@H](C)[C@@H](O[C@@H]2CC[C@H](N(C)C)[C@@H](C)O2)/C=C/C=C/C[C@@H](C)OC(=O)C[C@H]1OC(C)=O | inactive
CN(C)CCOC(c1ccccc1)c1ccc(Br)cc1 (stereo not given) | inactive
O=C(CCCCC(=O)Nc1c(I)cc(I)c(C(=O)O)c1I)Nc1c(I)cc(I)c(C(=O)O)c1I | inactive
OC[C@]1(O)OC[C@@H](O)[C@H](O)[C@@H]1O | inactive
CN1Cc2cc(C(=O)N3CCC(C4CCNCC4)CC3)ccc2NC(CC(=O)O)C1=O (stereo not given) | inactive
Nc1c(I)cc(I)c(C(=O)N(CCC(=O)O)c2ccccc2)c1I | inactive
Cc1ccccc1N1CCN(CCc2nnc3n2CCCC3)CC1 | inactive
O=C(NO)c1ccccc1 | inactive

SMILES | Potency
Cc1ccc2ccc(Cl)cc2n1 | inactive
Cc1ncc(CO)c(CO)c1O | inactive
O=C1CC2(CCCC2)CC(=O)N1CCNCC1COc2ccccc2O1 (stereo not given) | inactive
CC(=O)OCC[N+](C)(C)C | inactive
Oc1ccccc1 | inactive
c1ccc(C(O[C@H]2CCCN(CCc3ccc4c(c3)OCO4)C2)c2ccccc2)cc1 | inactive
CCCCC(=O)OCC(=O)[C@H]1[C@H](C)C[C@H]2[C@@H]3C[C@H](F)C4=CC(=O)C=C[C@]4(C)[C@@]3(F)[C@@H](O)C[C@@]21C | inactive
O=C(OCC(O)CO)c1ccccc1Nc1ccnc2c(C(F)(F)F)cccc12 (stereo not given) | inactive
CN1C(CSCC(F)(F)F)Nc2cc(Cl)c(S(N)(=O)=O)cc2S1(=O)=O (stereo not given) | inactive
COc1cc(C=O)ccc1O | inactive
O=C(O)/C=C(\CC(=O)O)C(=O)O | inactive
O=C(CCCCCCCCC#CI)Oc1ccccc1 | inactive
NC(=O)COCCN1CCN(C(c2ccccc2)c2ccc(Cl)cc2)CC1 (stereo not given) | inactive
COC(=O)C1=C(C)NC(COC(N)=O)=C(C(=O)OC(C)C)C1c1cccc(Cl)c1Cl (stereo not given) | inactive
CC(=O)OCC(=O)[C@@]1(O)[C@H](OC(C)=O)C[C@H]2[C@@H]3CCC4=CC(=O)C=C[C@]4(C)[C@@]3(F)[C@@H](O)C[C@@]21C | inactive
O=C(c1ccccc1)c1ccccc1 | inactive
C[C@H]1C[C@@H]2[C@H]([C@@H](O)C[C@@]3(C)[C@H]2CC[C@]3(O)C(=O)CO)[C@@]2(C)C=CC(=O)C=C12 | inactive
